Screens deposited in PubChem BioAssay by National Center for Advancing Translational Sciences (NCATS).
Rows were chosen to be rich in hits. Some 7.3% of all compounds tested hit in one or more screens of this group.
FMDV inh: High Throughput Screening for Foot and Mouth Disease Virus Antivirals; Potency, µM (doses to about 57.9 µM), inactives show at the top dose activity change, negative = inhibition, actives largely listed as inhibitors; FMDV antiviral cell-based qHTS; hit rate 1.2% among 410,000; calls by dose curve; tested in HEK293T cells; also: read-out not given here; potency is read from the fitted curve at half-maximal effect; nearly all actives have a fitted effect of over 45% in size
Vaccinia Venus: qHTS for Stage-Specific Inhibitors of Vaccinia Orthopoxvirus: Venus Reporter Primary qHTS. Potency, µM (top dose mostly 36.5 µM), for inactives: at the top dose activity change, negative = inhibition, most hits filed as inhibitors. hit rate 0.46% among 330,000. Vaccinia virus Venus reporter expression, fluorescence; calls by dose curve; tested in A549 cells; also: potency is read from the fitted curve at half-maximal effect; nearly all actives have a fitted effect of over 30% in size
HCMV antiviral: qHTS Assay for inhibitors of the human cytomegalovirus (HCMV); HFF cells, HCMV-luciferase reporter, 72 h; active compounds read low; hit rate 4.5% among 410,000; activity change, negative = inhibition, % at 57.5 µM; in the data active = activity change below about -60%; inconclusive = no clear call, values can overlap the other calls; inactive = above about -39%
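Two-dose cell screen: HFF monolayers treated with compounds and infected with luciferase-expressing HCMV at 1 PFU/cell, 72 h at 37C, then lysed for luciferase measurement.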
HCV inhibitor: qHTS Assay for Inhibitors of Hepatitis C Virus (HCV); hit rate 3.4% among 340,000; Potency, µM (top dose mostly 41.8 µM), without a hit: at the highest dose activity change, negative = inhibition, usual class: inhibitors; Huh7.5.1 HCVcc-Cre infection, luciferase reporter, 44 h; active = well fitted inhibition curve with a large enough effect; inconclusive = small, poorly fitted or top-dose-only effect, or another doubt; inactive = no such curve, though single readings can be large or run the other way; also: potency is read from the fitted curve at half-maximal effect
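Infectious HCVcc-Cre (~0.5 moi) was added to cells just after compound, with cells seeded 4 h earlier at 1,000 per well. Luciferase activity after 44 h culture reported infection; substrate was incubated 15 min at room temperature before reading.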
Vaccinia mCherry: qHTS for Stage-Specific Inhibitors of Vaccinia Orthopoxvirus: mCherry Reporter Primary qHTS. Vaccinia virus mCherry reporter infection, fluorescence. AID 720579, 2013. Potency, µM (top dose mostly 36.5 µM), for the others: top-dose activity change, negative = inhibition, usual class: inhibitors. hit rate 0.63% among 310,000; calls by dose curve; tested in A549 cells; also: potency is read from the fitted curve at half-maximal effect; nearly all actives have a fitted effect of over 35% in size
* hit, by the source's call; i = inactive; u = inconclusive; x = not tested or not shown; [ ] = another dose, or the depositor's remark. % is scaled to controls: 0 for no effect and ±100 for the full control effect.

SMILES | FMDV inh | Vaccinia Venus | HCMV antiviral | HCV inhibitor | Vaccinia mCherry
O=C(O)c1cccnc1C(=O)O | -13% | 2% | x | 0.71µM* | 7%
COCCn1c(N)c(S(=O)(=O)c2cccs2)c2nc3ccccc3nc21 | x | -14% | x | -12% | i
CCOC(=O)C1=CCN(S(=O)(=O)c2ccc(Br)cc2)C1c1ccc(Br)cc1 (configuration not stated) | x | x | -33 | x | x
Nc1nc(=O)n(C2CC(O)C(CO)O2)cc1F (configuration not stated) | 8% | u | -97* | -9% | u
N[C@@H](Cn1ccc(=O)n(Cc2ccccc2C(=O)O)c1=O)C(=O)O | -1% | x | x | x | x
CCOc1ccc(C(=O)NCC(=O)OCc2c(F)cccc2Cl)cc1OCC | 4% | -18% | u | -6% | -20%
Nc1nc(N)c(-c2cccc(C(F)(F)F)c2)c(Cc2cccc(C(F)(F)F)c2)n1 | -29% | 4µM* | -75* | u | 4.5µM*
Cn1cc(CN2CC3C[C@@H]4CC2C[C@H](C3)C4)c(-c2ccc3c(c2)OCCO3)n1 | 0% | -13% | 33 | 1% | -21%
CC1(C)OC(=O)C2=C(CC(CCc3ccccc3)OC2c2cccc(C(F)(F)F)c2)O1 (configuration not stated) | x | x | 23 | x | x
CCOC(=O)C(C)/C(C)=N/NC(=O)c1cc2ccccc2cc1O (configuration not stated) | -14% | 2% | -74* | u | i
O=C(OCc1nc2scc(-c3ccccc3)c2c(=O)[nH]1)c1cc([N+](=O)[O-])ccc1Cl | 40µM* | -8% | -24 | 0% | -15%
CCN(CC)c1ccc(C(NC(=O)C(C)C)c2ccc3cccnc3c2O)cc1 (configuration not stated) | -22% | u | -99* | x | u
C#CCOCCOCCOCCNc1nc(N2CCN(C(=O)CCCCCCCCCCNC(=O)[C@H](CCCCN)n3cc(C)nn3)CC2)nc(N2CCN(C(=O)CCCCCCCCCCNC(=O)[C@@H]([C@H](C)CC)n3cc(CCCCCN)nn3)CC2)n1 | x | x | x | 22µM* | x
O=C(Nc1ccc2c(c1)oc1ccccc12)c1ccc(Br)o1 | 26% | u | 10 | 18µM* | x
O=C(CCl)NCCN1C(=O)S/C(=C\c2cccnc2)C1=O | -27% | u | -77* | -14% | u
COc1ccc(/C=N/NC(=O)c2cc(OC)c(OC)c(OC)c2)cc1CN1CCc2cc(OC)c(OC)cc2C1C (configuration not stated) | -8% | -16% | -18 | 2µM* | -11%
CCCN(CCC)CC(O)Cn1cc(/C=C/C(=O)c2ccccc2)c2ccccc21 (configuration not stated) | -19% | x | -27 | u | x
Cc1ccccc1CN(CC(=O)Nc1cccc([N+](=O)[O-])c1)S(=O)(=O)c1ccc(Cl)cc1 | 40µM* | u | -37 | u | u
C=CCOc1cccc(/C=C2\C(=O)N(Cc3ccc(C)cc3)C(C)=C2C(=O)OC)c1 | -61% | -3% | 36 | -23% | i
Cc1ccc(C)n1C1C(=O)N(Cc2ccc(C(F)(F)F)cc2)c2ccccc21 (configuration not stated) | x | x | 30 | x | x
COc1ccc(Cn2ccnc2SCC(=O)Nc2cc(C(F)(F)F)ccc2Cl)cc1 | -3% | -10% | -11 | x | -2%
NC(Cc1ccc(Cl)cc1)c1csc(Nc2nccc(C(F)(F)F)n2)n1 (configuration not stated) | -19% | -23% | -2 | x | 2%
CC(C)(C)C1CCC(=NNC(=S)NCc2ccccc2)CC1 (configuration not stated) | -23% | -5% | -62* | 4% | u
CC(C)NC(=O)C1=CC(c2ccc3c(c2)OCO3)=NS(=O)(=O)N1C | 3% | -4% | -3 | x | 0%
O=C(Nc1ccccc1N1CCCCC1)c1ccc(Cl)c([N+](=O)[O-])c1 | u | u | 25 | 13µM* | -21%
SMILES | FMDV inh | Vaccinia Venus | HCMV antiviral | HCV inhibitor | Vaccinia mCherry
Cc1cc(C)cc(Nc2nc3ccc(C)cc3n3cnnc23)c1 | -9% | -23% | 55 | -19% | -21%
CCOc1ccc(C2c3c(oc4ccc(C)cc4c3=O)C(=O)N2CCCN(C)C)cc1 (configuration not stated) | 25% | 0% | 22 | x | -6%
COc1cccc(C(=O)Nc2cccc(C(=O)OCc3cc(=O)n4nc(C5CC5)sc4n3)c2)c1 | u | -18% | 6 | x | -13%
COc1cc2cc(-c3ccc(OC)c(OC)c3C)nc(N)c2cc1OC | -10% | -29% | -92* | 18µM* | u
Cc1ccc(Cl)cc1N1CCN(c2nc3ccccc3c3nc(-c4cccnc4)nn23)CC1 | 4% | -17% | 11 | x | i
CCCC(=O)NC1CCc2cc(OC)c(OC)c(OC)c2-c2ccc(OC)c(=O)cc21 (configuration not stated) | -6% | u | -91* | u | u
CCN1c2ccccc2-c2nc(SCC(=O)Nc3cccc(C)c3C)ncc2S1(=O)=O | u | 5% | -17 | x | -16%
Cc1cccc(C)c1N/C=C/c1onc(C)c1[N+](=O)[O-] | 0% | -7% | -15 | 24% | x
O=C(CSc1nnc(-c2ccco2)n1Cc1ccco1)Nc1ccccc1 | -8% | x | -33 | -27% | x
CCN(CC)S(=O)(=O)c1ccc2oc(Nc3ccc4c(c3)OCCO4)nc2c1 | -3% | -24% | 38 | 10µM* | -13%
COCCSc1ccccc1C(=O)Nc1nccs1 | x | -7% | 26 | 3% | -12%
COC(=O)C1=CN(c2ccc(C(C)(C)C)cc2)C(N)=C(C#N)C1c1ccc(OC)cc1 (configuration not stated) | -25% | -8% | -77* | x | u
COc1ccc(C(=O)c2ccc(N3CCN(C(=O)c4ccc(F)cc4)CC3)c(F)c2)cc1Br | u | -17% | -88* | u | -8%[1.46 µM]
COc1cc2c(cc1OC)CN(c1ccc(C(F)(F)F)cn1)CC2 | 16% | 2% | -35 | u | u
O=C(Nc1ccc(Oc2ccc3ccccc3c2)cc1)c1ccco1 | 0% | -17% | -68* | u | -17%
COc1ccc(-c2ccc(C(C)=O)cc2)cc1[C@H]1[C@H]2C=CC[C@@H](C)[C@@H]2C(=O)N1Cc1ccccc1 | 9% | u | -90* | u | u
CCCC(=O)Nc1nc2c(ncn2[C@@H]2O[C@H]3COP(=O)(O)O[C@@H]3[C@@H]2OC(=O)CCC)c(=O)[nH]1 | -13% | -11% | x | x | -13%
COc1ccc2oc(C(=O)NCc3ccccc3CN3CCCC3)c(C)c2c1 | -20% | x | -26 | u | x
